# Data: PubChem BioAssay (NCATS)
# Results filed as inconclusive are left out. Entries that show only a call come without a potency. Active and inactive are the calls of the source. The call rests on the fitted dose curve; in most records, active means well fitted curve in the direction sought with a large enough effect; inconclusive means small, poorly fitted or top-dose-only effect, or another doubt; inactive means no such curve, though single readings can be large; an effect the other way counts as inactive or inconclusive.
# What was measured:
# [1] = qHTS of pediatric cancer cell lines to identify multiple opportunities for drug repurposing: Primary screen for control Hh wild type fibroblast cells (AID 1347106);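 further: series mostly up to about 46 µM; a drop in luminescence marks cytotoxicity and a rise apparent proliferation; nearly all actives have a fitted effect of over 55% in size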
# Procedure, shortened: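 Viability after 48 h compound treatment at 37C, 500-1,000 cells/well, read as ATP luminescence with CellTiter-Glo. Primary screens used 11-point (MIPE, 0.78 nM-46 µM) or 8-point (NPC, 0.59 nM-46 µM) final concentrations; follow-up screens used 11-point dilutions.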
# [2] = qHTS of pediatric cancer cell lines to identify multiple opportunities for drug repurposing: Primary screen for Rh30 cells (AID 1347107); further: series mostly up to about 46 µM; nearly all actives have a fitted effect of over 75% in size
# Procedure, shortened: (§1)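 Cells (500-1,000/well) rested 5 h, then received compounds for 48 h; metabolically active cells were measured by CellTiter-Glo luminescence. Final concentrations spanned up to 46 µM (MIPE, 11-point) or 0.59 nM-46 µM (NPC, 8-point) in primary screens, 11-point in follow-ups.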
# [3] = qHTS of pediatric cancer cell lines to identify multiple opportunities for drug repurposing: Confirmatory screen for NB1643 cells (AID 1347109); further: nearly all actives have a fitted effect of over 45% in size; further: potency means the concentration at half of the fitted maximal effect
# Procedure, shortened: as §1
# [4] = qHTS of pediatric cancer cell lines to identify multiple opportunities for drug repurposing: Confirmatory screen for A673 cells (AID 1347110);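 further: cells exposed to compound for 48 h before the viability read; nearly all actives have a fitted effect of over 65% in size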; further: potency means the concentration at half of the fitted maximal effect
# Procedure, shortened: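 A673 cells seeded at 500-1,000 cells/well, rested 5 h, then dosed; primary MIPE 11-point (0.78 nM to 46 µM), NPC (0.59 nM to 46 µM); confirmatory 11-point. CellTiter-Glo luminescence after 48 h.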
# [5] = qHTS of pediatric cancer cell lines to identify multiple opportunities for drug repurposing: Confirmatory screen for SK-N-MC cells (AID 1347111);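 further: cells exposed to compound for 48 h before the readout; nearly all actives have a fitted effect of over 70% in size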; further: potency means the concentration at half of the fitted maximal effect
# Procedure, shortened: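 Seed 500-1,000 cells/well; rest 5 h at 37 degrees C. Pin-transfer compounds, 11-point titration. Incubate 48 h. Add CellTiter-Glo, 15 min RT, read luminescence.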
# [6] = qHTS of pediatric cancer cell lines to identify multiple opportunities for drug repurposing: Confirmatory screen for BT-12 cells (AID 1347112); further: nearly all actives have a fitted effect of over 55% in size; further: potency means the concentration at half of the fitted maximal effect
# Procedure, shortened: as §1
# [7] = qHTS of pediatric cancer cell lines to identify multiple opportunities for drug repurposing: Confirmatory screen for DAOY cells (AID 1347114); further: nearly all actives have a fitted effect of over 65% in size; further: potency means the concentration at half of the fitted maximal effect
# Procedure, shortened: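 Viability measured as metabolically active cells via CellTiter-Glo luminescence following 48 hours of compound exposure, 11-point dilutions in confirmatory testing. 500-1,000 cells/well plated 5 hours before dosing; controls were DMSO and 2.3 µM bortezomib.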
# [8] = qHTS of pediatric cancer cell lines to identify multiple opportunities for drug repurposing: Confirmatory screen for NB-EBc1 cells (AID 1347115);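 further: cells exposed to compound for 48 h before the viability read; nearly all actives have a fitted effect of over 45% in size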
# Procedure, shortened: as §1
# [9] = qHTS of pediatric cancer cell lines to identify multiple opportunities for drug repurposing: Primary screen for Rh41 cells (AID 1347108);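 further: series mostly up to about 46 µM; luminescence drop marks cytotoxic hits; nearly all actives have a fitted effect of over 70% in size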
# Procedure, shortened: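 Viability was measured as metabolically active cells after 48 hours of treatment, read by CellTiter-Glo luminescence. Compounds were tested at multiple final concentrations, giving concentration-response curves.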
Structure (SMILES),Potency [1],Potency [2],Potency [3],Potency [4],Potency [5],Potency [6],Potency [7],Potency [8],Potency [9]
O=NN(CCCl)C(=O)NC1CCCCC1,inactive,inactive,inactive,inactive,inactive,inactive,inactive,inactive,–
C[C@@H]1C[C@H]2[C@@H]3CCC4=CC(=O)C=C[C@]4(C)[C@@]3(Cl)[C@@H](O)C[C@]2(C)[C@@]1(OC(=O)c1ccco1)C(=O)CCl,inactive,inactive,369 nM (active),2610 nM (active),827 nM (active),5850 nM (active),10400 nM (active),–,–
COC(=O)Nc1nc2ccc(S(=O)c3ccccc3)cc2[nH]1 (centres undefined),inactive,inactive,1850 nM (active),1170 nM (active),1470 nM (active),–,928 nM (active),–,–
CCC(=O)O[C@]1(C(=O)SCF)[C@H](C)C[C@H]2[C@@H]3C[C@H](F)C4=CC(=O)C=C[C@]4(C)[C@@]3(F)[C@@H](O)C[C@@]21C,inactive,inactive,inactive,1040 nM (active),inactive,inactive,–,–,inactive
COc1cnc(NS(=O)(=O)c2ccc(N)cc2)nc1,inactive,inactive,–,–,–,–,–,–,inactive
CCCN[C@H]1CCc2nc(N)sc2C1,inactive,–,–,–,–,–,–,–,inactive
CC(C)(C#N)c1cc(Cn2cncn2)cc(C(C)(C)C#N)c1,inactive,inactive,inactive,inactive,inactive,inactive,inactive,inactive,–
S=P(N1CC1)(N1CC1)N1CC1,inactive,–,–,928 nM (active),3690 nM (active),inactive,inactive,–,–
NS(=O)(=O)c1cc2c(cc1Cl)NC(C(Cl)Cl)NS2(=O)=O (centres undefined),inactive,inactive,–,–,–,–,–,–,inactive
